# Values joined by “and” are separate entries in the source; they are usually repeats but may differ in a detail not shown here. Equal entries are not always repeated. Inconclusive results are not listed. Entries that show only a call come without a potency. Unmarked numbers belong to inactive results. Active and inactive are the calls of the source. Calls follow the shape of the dose curve; as a rule, active = well fitted curve in the direction sought with a large enough effect; inconclusive = small, poorly fitted or top-dose-only effect, or another doubt; inactive = no such curve, though single readings can be large; an effect the other way counts as inactive or inconclusive.
# How the values were obtained:
# [1] = Viability qHTS for spleen associated tyrosine kinase inhibitor (SYKi) naive MV4-11 cells (AID 1963823); also: nearly all actives have a fitted effect of over 40% in size
# Procedure, shortened: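 Cells: MV4-11, SYK inhibitor naive, 500 per well. Treatment: library compounds, 72 hr, 37 C, 5% CO2. Read-out: CellTiter-Glo luminescence after 10 min RT.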
# [2] = Cellular viability qHTS for adrenocortical cancer (ACC) cell line SW-13 (AID 1963989); conditions: SW-13 ACC cells viability, CellTiter-Glo, 48 h; activity (max response): stronger effect = lower value; also: nearly all actives have a fitted effect of over 65% in size;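 as to activity (max response): cells grown in serum-free medium with ITS supplement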
# Procedure, shortened: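 Luminescent ATP read-out (CellTiter-Glo, 20 min at room temperature) measured metabolically competent SW-13 cells after 48 h compound treatment. Final concentrations spanned up to 46 uM; bortezomib served as positive control.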
# [3] = Cellular viability qHTS for adrenocortical cancer (ACC) cell line NCI-H295R (AID 1963990); also: nearly all actives have a fitted effect of over 60% in size
# Procedure, shortened: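 IC50 and maximal efficacy derive from four-parameter logistic modelling of titration curves, with reads scaled between DMSO-only wells (0%) and doxorubicin hydrochloride (100% inhibition). Compounds spanned up to 46 uM over 48 h.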
# [4] = Viability qHTS for spleen associated tyrosine kinase inhibitor (SYKi) drug resistant MV4-11 cells (AID 1963824); also: nearly all actives have a fitted effect of over 35% in size
# Procedure, shortened: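 SYK-inhibitor-resistant MV4-11 AML cells were seeded at 500 per well onto compound and cultured 72 hours (37 °C, 5% CO2). CellTiter-Glo was then added, and after 10 min at room temperature, luminescence gave viability.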
# Potency is read from the fitted curve at half-maximal effect.
compound,measurement,setting,value
CCCC(C)C1(CC)C(=O)N=C(S)NC1=O (configuration not stated),Potency,[1],inactive
same,activity (max response),[2],-0.902%
same,Potency,[3],inactive
Oc1ccc2c3c1O[C@H]1[C@@H](O)C=C[C@H]4[C@@H](C2)NCC[C@@]341,Potency,[1],inactive
same,activity (max response),[2],-14.8%
same,Potency,[3],inactive
CO/C1=C/C(C)=C\[C@@H](C)[C@@H](O)[C@@H](C)C/C(C)=C\C=C/[C@H](OC)[C@@H]([C@@H](C)[C@@H](O)[C@H](C)[C@@]2(O)C[C@@H](O)[C@H](C)[C@@H](C(C)C)O2)OC1=O,Potency,[1],0.0221 µM (active)
same,Potency,[2],0.245 µM (active)
same,Potency,[3],0.0435 µM (active)
CCCCCCCCCCCC[N+](C)(C)CCOc1ccccc1,Potency,[1],2.66 µM (active)
same,Potency,[2],5.17 µM (active)
same,Potency,[3],23.1 µM (active)
C[C@@H](N)[C@@H](O)c1ccccc1,Potency,[1],inactive
same,activity (max response),[2],3.81%
same,Potency,[3],inactive
N=c1c2c(-c3ccccc3)c(-c3ccccc3)n(Cc3ccccc3)c2ncn1C1CCC(O)CC1 (configuration not stated),Potency,[1],0.525 µM (active)
same,Potency,[2],17.8 µM (active)
same,Potency,[3],8.91 µM (active)
CC(C)(C)NCC(O)c1cc(Cl)c(N)c(Cl)c1 (configuration not stated),Potency,[1],inactive
same,activity (max response),[2],11.4%
same,Potency,[3],inactive
CO[C@]12CC[C@@]3(C[C@@H]1[C@](C)(O)C(C)(C)C)[C@@H]1Cc4ccc(O)c5c4[C@@]3(CCN1CC1CC1)[C@H]2O5,Potency,[1],21.5 µM (active)
same,Potency,[2],6.31 µM (active)
same,Potency,[3],3.98 µM (active)
COc1ccc(CN2CCNCC2)c(OC)c1OC,Potency,[1],inactive
same,activity (max response),[2],10.4%
same,Potency,[3],inactive
CC1=C2[C@H]3OC(=O)[C@@H](C)[C@@H]3CC[C@@]2(C)C=CC1=O,Potency,[1],inactive
same,activity (max response),[2],-9.75%
same,Potency,[3],inactive
COc1cccc2c1C(=O)c1c(O)c3c(c(O)c1C2=O)C[C@@](O)(C(=O)CO)CC3OC1CC(N2CCOC(OC)C2)C(O)C(C)O1 (some centres not stated),Potency,[1],0.0027 µM (active)
same,Potency,[2],0.1 µM (active)
same,Potency,[3],0.0501 µM (active)
CC(Cc1ccccc1)NCc1ccccc1Cl (configuration not stated),Potency,[1],inactive
same,activity (max response),[2],-8.69%
same,Potency,[3],inactive
CC(=O)OCC1=C(C(=O)O)N2C(=O)[C@@H](N)[C@H]2SC1,Potency,[1],inactive
same,activity (max response),[2],5.22%
same,Potency,[3],inactive
COc1ccc2c3c1O[C@H]1[C@@H](O)C=C[C@H]4[C@@H](C2)N(C)CC[C@@]341,Potency,[1],37.8 µM (active)
same,Potency,[2],14.1 µM (active)
O=c1[nH]c2cc(Cl)ccc2n1C1CCNCC1,Potency,[1],inactive
same,activity (max response),[2],8.8%
same,Potency,[3],inactive
CC(C)(O)C(Cl)(Cl)Cl,Potency,[1],inactive
same,activity (max response),[2],9.4%
same,Potency,[3],inactive
CCOP(=S)(OCC)Oc1ccc2c(C)c(Cl)c(=O)oc2c1,Potency,[1],inactive
same,activity (max response),[2],7.58%
CNC(=O)Oc1cccc2ccccc12,Potency,[1],inactive
same,activity (max response),[2],-8.24%
CCN(CC)C(=O)N[C@@H]1C=C2c3cccc4[nH]cc(c34)C[C@@H]2N(C)C1,Potency,[1],inactive
same,activity (max response),[2],5.3%
same,Potency,[3],inactive
CCOC(=O)c1ncn2c1CN(C)C(=O)c1c(I)cccc1-2,Potency,[1],inactive
same,activity (max response),[2],-2.47%
same,Potency,[3],inactive
COP(=S)(OC)Oc1ccc(S(N)(=O)=O)cc1,Potency,[1],inactive
same,activity (max response),[2],5.57%
same,Potency,[3],inactive
CS(=O)(=O)c1ccc(C(=O)C2C(=O)CCCC2=O)c([N+](=O)[O-])c1,Potency,[1],6.24 µM (active)
same,activity (max response),[2],-0.0273%
same,Potency,[3],inactive
C#C[C@]1(O)C=C[C@H]2[C@@H]3CCC4=CC(=O)CC[C@@H]4[C@H]3CC[C@@]21CC,Potency,[1],inactive
same,activity (max response),[2],-4.27% and 2.85%
CC(C)(O)/C=C\C(=O)[C@](C)(O)[C@H]1[C@H](O)C[C@]2(C)[C@@H]3CC=C4[C@@H](C=C(O)C(=O)C4(C)C)[C@]3(C)C(=O)C[C@@]12C,Potency,[1],0.059 µM (active)
same,Potency,[2],0.562 µM (active)
same,Potency,[3],1.26 µM (active)
CN1C2CCC(C)(C)C1CC(OC(=O)C(O)(c1cccs1)c1cccs1)C2 (configuration not stated),Potency,[1],inactive
same,activity (max response),[2],-3.56%
same,Potency,[3],inactive
ClCCN1CCCC1,Potency,[1],inactive
same,activity (max response),[2],12.8%
same,Potency,[3],inactive
CC(C)=CC1C(C(=O)OCc2cccc(Oc3ccccc3)c2)C1(C)C (configuration not stated),Potency,[1],inactive
same,activity (max response),[2],3.55%
same,Potency,[3],inactive
C[C@]12CCC(=O)C=C1CC[C@@H]1[C@@H]2CC[C@]2(C)C(=O)CC[C@@H]12,Potency,[1],inactive
same,activity (max response),[2],-7.18%
same,Potency,[3],inactive
CCOP(=S)(OCC)O/N=C(\C#N)c1ccccc1,Potency,[1],inactive
same,activity (max response),[2],0.816%
same,Potency,[3],inactive
CC(=O)[C@H]1CC[C@H]2[C@@H]3CC[C@H]4C[C@](C)(O)CC[C@]4(C)[C@H]3CC[C@]12C,Potency,[1],inactive
same,activity (max response),[2],7.79%
same,Potency,[3],inactive
O=C(O)COc1nc(Cl)c(Cl)cc1Cl,Potency,[1],inactive
same,activity (max response),[2],12.3%
same,Potency,[3],inactive
Cc1nc2ccccc2c(=O)n1-c1ccccc1Cl,Potency,[1],inactive
same,activity (max response),[2],-17.2%
same,Potency,[3],inactive
C#CC(O)(C=CCl)CC (configuration not stated),Potency,[1],inactive
same,activity (max response),[2],7.7%
same,Potency,[3],inactive
O=C(O)CNC(=O)C1C(=O)N(C2CCCCC2)C(=O)N(C2CCCCC2)C1=O,Potency,[1],inactive
same,activity (max response),[2],-10.4%
same,Potency,[3],inactive
C=CCC1([C@H](C)CCC)C(=O)NC(=O)NC1=O,Potency,[1],inactive
same,activity (max response),[2],-3.9%
same,Potency,[3],inactive
O=C1OC(c2ccc(O)c(S(=O)(=O)O)c2)(c2ccc(O)c(S(=O)(=O)O)c2)c2c(Br)c(Br)c(Br)c(Br)c21,Potency,[1],inactive
same,activity (max response),[2],4.14%
same,Potency,[3],inactive
Oc1ccc2c3c1O[C@H]1[C@H](N(CCCl)CCCl)CC[C@@]4(O)[C@@H](C2)N(CC2CC2)CC[C@]314,"viability, % of control",[4],83.4% [at 9.25 µM]
CNc1ccc2oc(C[C@H]3O[C@@]4(CC[C@H]3C)O[C@H](C(C)C(=O)c3ccc[nH]3)[C@H](C)C[C@H]4C)nc2c1C(=O)O (some centres not stated),Potency,[4],4.61 µM (active)
COC1CC(=O)C23C(=O)NC(CC(C)C)C2C(C)=C(C)C(OO)C3/C=C(\C)CCC(O)C1O (configuration not stated),Potency,[4],7.96 µM (active)
CC(=O)O[C@H]1C(=O)[C@]2(C)C(O)C[C@H]3OC[C@@]3(OC(C)=O)[C@H]2[C@H](OC(=O)c2ccccc2)[C@]2(O)C[C@H](O)C(C)=C1C2(C)C (some centres not stated),Potency,[4],6.85 µM (active)
C[C@H]1CCC[C@H](O)CCC/C=C/c2cc(O)cc(O)c2C(=O)O1,Potency,[4],9.2 µM (active)
C[C@H]1[C@@H]2Cc3ccc(O)cc3[C@@]1(C)CCN2C,Potency,[1],inactive
same,activity (max response),[2],-10.9%
same,Potency,[3],inactive
COc1cc(O)c2c(c1)CCC[C@@H](O)[C@H](O)C(=O)/C=C\C[C@H](C)OC2=O,Potency,[4],2.86 µM (active)
C[C@@H]1C[C@@H](O)[C@]2(O)O[C@@H]3C[C@@]4(C=O)C(CC[C@@H]5C4CC[C@]4(C)[C@@H](C6=CC(=O)OC6)CC[C@]54O)C[C@H]3O[C@@H]2O1 (some centres not stated),Potency,[4],0.0317 µM (active)
C#CCO[C@H]1CN2CCC1CC2,Potency,[4],inactive
O=C(O)c1cc(Oc2ccc(C(F)(F)F)cc2Cl)ccc1[N+](=O)[O-],Potency,[1],inactive
same,Potency,[3],inactive

# Reference: PubChem BioAssay (NCATS)
